The source of these data is PubChem BioAssay (EPA / NIEHS).

The structures appear in SMILES notation. Records with an inconclusive call do not appear. Active and inactive are the calls of the source. The calls were made as follows: active = hit-call score of the fitted dose curve at least 0.9, where 1 is the maximum; inconclusive = response in the unintended direction; inactive = score below 0.9.

Read-out in this experiment: glucuronosyltransferase (UGT1A1), UGT1A1 (gene 54658)
As to the kind of experiment: CLD_UGT1A1_24hr: CellzDirect (CLD) Gene Expression Assay for glucuronosyltransferase (UGT1A1) at 24 hours (AID 2283696). The gist of the method:
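Primary human hepatocytes from two donor preparations were dosed (0.2% DMSO vehicle) and harvested at 24 h; UGT1A1 mRNA induction was quantified by chemiluminescent qNPA, fitted as gain relative to DMSO.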
In the case of `COC(=O)c1ccccc1S(=O)(=O)NC(=O)Nc1nc(C)nc(OC)n1`, the compound was classed as inactive.

Regarding `CCOC1Oc2ccc(OS(C)(=O)=O)cc2C1(C)C` (centres undefined), the compound was called inactive.

For `Clc1ccccc1-c1nnc(-c2ccccc2Cl)nn1`, the result was inactive.

In the case of `Oc1ccc(Cl)cc1Cc1ccccc1`, the compound was classed as inactive.

As for `O=[N+]([O-])/N=C1\NCCN1Cc1ccc(Cl)nc1`, the compound was classed as inactive.

Regarding `COC(=O)c1ccccc1CS(=O)(=O)NC(=O)Nc1nc(OC)cc(OC)n1`, the call was inactive.

As to `COC(=O)c1ccccc1S(=O)(=O)NC(=O)N(C)c1nc(C)nc(OC)n1`, the result was inactive.

With `CCN(CC)C(=O)SCc1ccc(Cl)cc1`, the compound was classed as inactive.

Consider `CC(C)N(C(=O)COc1nnc(C(F)(F)F)s1)c1ccc(F)cc1`, for which the outcome was inactive.

Consider `O=[N+]([O-])c1c(Cl)c(Cl)c(Cl)c(Cl)c1Cl`, for which the compound was called inactive.

Take `CC(C)(C)C(O)/C(=C\c1ccc(Cl)cc1Cl)n1cncn1` (centres undefined): the outcome was inactive.

As to `CNC(=O)Oc1cccc(N=CN(C)C)c1`, the call was inactive.

For `O=S(=O)(O)C(F)(F)C(F)(F)C(F)(F)C(F)(F)C(F)(F)C(F)(F)C(F)(F)C(F)(F)F`, the compound was classed as inactive.

`O=C(NC(=O)c1c(F)cccc1F)Nc1ccc(OC(F)(F)C(F)OC(F)(F)F)c(Cl)c1` (centres undefined): the outcome was inactive.

As to `CCC(C)Nc1c([N+](=O)[O-])cc(C(C)(C)C)cc1[N+](=O)[O-]` (centres undefined), the compound was classed as inactive.

One may read the AC50 as the concentration giving half of the maximal activity seen. As for `CC(C)OC(=O)Nc1cccc(Cl)c1`, the AC50 was 20 µM (active).

On to `CCCN(CCC)c1c([N+](=O)[O-])cc(C(F)(F)F)cc1[N+](=O)[O-]`, for which the compound was classed as inactive.

For the compound `OCCOc1ccccc1`, the outcome was inactive.

As to `O=S1OCC2C(CO1)C1(Cl)C(Cl)=C(Cl)C2(Cl)C1(Cl)Cl` (centres undefined), the result was inactive.
